Results taken from the supplement of paper PMC10849652.
Of roughly 7,900 targets only a part is listed; those with a hit were picked by preference. About 0.6% of all pairs of compound and target were hits. Values without a mark were called inactive.

Assays:
Assay in all cases: log2 fold change, soluble protein after heating vs DMSO (PISA); higher = thermal stabilisation; K562 cells, 10 uM, 30 min; active = over 0.2 and 3.5 SD of the protein, either way, in both replicates (recomputed)
[1] = compound: C#Cc1cccc(Nc2ncnc3cc(OCCOC)c(OCCOC)cc23)c1 [erlotinib]
How it was run: (§1)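 Values are thermal stability changes relative to control samples and are taken from duplicates. They are stated as log2 fold changes. Before quantification by TMTpro 16plex LC-MS/MS with equalised channel sums, K562 cells at 2×10^6 cells/mL were treated with 10 μM compound for 30 min, heated in aliquots for 3 min across 48°C-58°C, pooled, extracted in PBS with 0.5% NP-40 at 4°C, and centrifuged at 21,000xg for 90 min to give the soluble supernatant.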

[2] = compound: C/C(=N\NC(=O)C1=CC(=CC=C1)S(=O)(=O)N2CCOCC2)/C3=C(C=CC(=C3)Cl)O
How it was run: as §1

[3] = compound: C1=CC(=C(C=C1Cl)C2=NC3=NC=CN=C3C(=N2)NC4=CC=NC=C4)F
How it was run: as §1

[4] = compound: C1=CC(=CC=C1C2=NC3=C(N2)C=C(C=C3)C(=O)N)OC4=CC=C(C=C4)Cl
How it was run: as §1

[5] = compound: C1=CC2=C(C=CC(=C2)/C=C\3/C(=O)NC(=NCC4=CC=CS4)S3)N=C1
How it was run: as §1

[6] = compound: C1=CC2=NC=CN=C2C=C1/C=C/3\C(=O)NC(=O)S3
How it was run: as §1

[7] = compound: C1=CC=C(C=C1)C2=NC(=C(N2)C3=CC=NC=C3)C4=CC(=C(C=C4)Cl)O
How it was run: as §1

[8] = compound: C1=CC=C2C(=C1)C3=NNC4=CC=CC(=C43)C2=O
How it was run: as §1

[9] = compound: C1CCN(C1)C(=O)NC2=CC=CC(=C2)NC3=NC=C(C(=N3)NCCC4=CN=CN4)Br
How it was run: as §1

[10] = compound: C1CN(CCC1(CC2=CC=C(C=C2)Cl)N)C3=NC=NC4=C3C=CN4
How it was run: as §1

[11] = compound: C1COCCN1CCN2C3=CC=CC=C3N=C2NC(=O)C4=CC(=CC=C4)[N+](=O)[O-] [IRAK-1-4 Inhibitor I]
How it was run: as §1

[12] = compound: C=CC(=O)N1CCC[C@@H](n2nc(-c3ccc(Oc4ccccc4)cc3)c3c(N)ncnc32)C1 [ibrutinib]
How it was run: as §1

[13] = compound: CC(=O)c1cnc2ccc(-c3cc(Cl)c(O)c(Cl)c3)nc2c1N[C@H]1CC[C@H](CN(C)C)CC1
How it was run: as §1

[14] = compound: CC(C)(C)Cn1c(N)nc2ccc(-c3[nH]c(C(C)(C)C)nc3-c3ccc(F)cc3)nc21 [ralimetinib]
How it was run: as §1

[15] = compound: CC(C)(O)CC(=O)NCCn1ccc2ncnc(Nc3ccc(Oc4cccc(C(F)(F)F)c4)c(Cl)c3)c21
How it was run: as §1

[16] = compound: CC(C)C1=C2N=C(C=C(N2N=C1)NCC3=CC=CC=C3)NCCCCCCN
How it was run: as §1

[17] = compound: CC(C)C[C@@H](C=O)NC(=O)[C@H](CC(C)C)NC(=O)[C@H](CC(C)C)NC(=O)OCc1ccccc1
How it was run: as §1

[18] = compound: CC(C)N(C[C@H]1O[C@@H](n2cnc3c(N)ncnc32)[C@H](O)[C@@H]1O)[C@H]1C[C@@H](CCc2nc3cc(C(C)(C)C)ccc3[nH]2)C1 [pinometostat]
How it was run: as §1

[19] = compound: CC1=C(C(CC(=O)N1)C2=CC=C(C=C2)C(F)(F)F)C(=O)NC3=C(C=C4C(=C3)C=NN4)F
How it was run: as §1

[20] = compound: CC1=C(C2=C(C=C1)C(=O)C3=CC=CC=C3N2CCCN)C
How it was run: as §1

Sequence of UniProt Q9ULX6 (Q9ULX6 whole entry, looked up): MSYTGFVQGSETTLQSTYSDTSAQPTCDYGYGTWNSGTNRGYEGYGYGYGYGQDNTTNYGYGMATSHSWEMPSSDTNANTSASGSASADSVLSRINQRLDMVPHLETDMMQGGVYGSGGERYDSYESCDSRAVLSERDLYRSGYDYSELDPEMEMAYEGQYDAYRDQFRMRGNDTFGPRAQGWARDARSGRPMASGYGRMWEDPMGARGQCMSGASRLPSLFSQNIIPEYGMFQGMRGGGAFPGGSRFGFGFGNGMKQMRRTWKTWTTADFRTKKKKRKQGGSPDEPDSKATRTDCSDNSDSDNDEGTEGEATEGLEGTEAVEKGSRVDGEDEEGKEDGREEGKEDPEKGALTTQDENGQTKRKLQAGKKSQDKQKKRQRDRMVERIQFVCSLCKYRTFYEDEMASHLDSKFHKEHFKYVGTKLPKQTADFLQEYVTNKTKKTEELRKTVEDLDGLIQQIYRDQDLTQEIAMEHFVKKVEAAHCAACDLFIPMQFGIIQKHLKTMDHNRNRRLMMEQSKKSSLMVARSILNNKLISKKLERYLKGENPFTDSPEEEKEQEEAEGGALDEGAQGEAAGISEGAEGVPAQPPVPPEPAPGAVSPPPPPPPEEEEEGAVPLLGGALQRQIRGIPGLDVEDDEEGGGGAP
Sequence of UniProt Q9H7F0 (Q9H7F0 whole entry, looked up): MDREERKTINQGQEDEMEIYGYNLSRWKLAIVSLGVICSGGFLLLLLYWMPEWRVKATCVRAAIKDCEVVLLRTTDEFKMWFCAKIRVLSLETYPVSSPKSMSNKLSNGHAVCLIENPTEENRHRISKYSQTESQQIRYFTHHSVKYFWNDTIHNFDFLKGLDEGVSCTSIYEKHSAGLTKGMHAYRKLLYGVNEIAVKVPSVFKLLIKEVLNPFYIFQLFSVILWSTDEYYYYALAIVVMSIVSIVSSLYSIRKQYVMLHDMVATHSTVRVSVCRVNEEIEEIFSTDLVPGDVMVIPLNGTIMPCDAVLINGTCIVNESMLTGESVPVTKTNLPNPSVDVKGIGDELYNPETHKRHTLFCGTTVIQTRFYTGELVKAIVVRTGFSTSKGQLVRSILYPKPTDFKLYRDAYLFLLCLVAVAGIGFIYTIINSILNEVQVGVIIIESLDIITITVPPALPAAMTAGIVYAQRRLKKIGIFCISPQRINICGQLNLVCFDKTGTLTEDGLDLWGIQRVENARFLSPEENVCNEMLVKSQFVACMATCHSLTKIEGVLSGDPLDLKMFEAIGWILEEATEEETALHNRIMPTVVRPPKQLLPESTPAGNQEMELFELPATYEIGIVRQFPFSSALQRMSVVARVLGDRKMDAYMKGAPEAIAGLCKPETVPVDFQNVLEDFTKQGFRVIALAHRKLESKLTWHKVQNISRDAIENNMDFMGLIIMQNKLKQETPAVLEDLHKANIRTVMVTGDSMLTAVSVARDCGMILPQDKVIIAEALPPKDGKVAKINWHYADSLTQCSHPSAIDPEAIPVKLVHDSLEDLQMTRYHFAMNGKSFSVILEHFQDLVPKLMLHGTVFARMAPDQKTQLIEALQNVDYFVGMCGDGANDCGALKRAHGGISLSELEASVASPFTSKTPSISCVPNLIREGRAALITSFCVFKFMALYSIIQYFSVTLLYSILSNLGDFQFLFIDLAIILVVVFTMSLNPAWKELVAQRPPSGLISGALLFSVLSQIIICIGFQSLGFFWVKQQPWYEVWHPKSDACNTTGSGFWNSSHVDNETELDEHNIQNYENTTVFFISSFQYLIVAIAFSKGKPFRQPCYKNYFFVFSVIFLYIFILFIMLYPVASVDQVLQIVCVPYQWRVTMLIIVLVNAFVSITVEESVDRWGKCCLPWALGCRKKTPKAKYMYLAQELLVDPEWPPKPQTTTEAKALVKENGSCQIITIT
Sequence of UniProt O14965 (O14965 whole entry, looked up): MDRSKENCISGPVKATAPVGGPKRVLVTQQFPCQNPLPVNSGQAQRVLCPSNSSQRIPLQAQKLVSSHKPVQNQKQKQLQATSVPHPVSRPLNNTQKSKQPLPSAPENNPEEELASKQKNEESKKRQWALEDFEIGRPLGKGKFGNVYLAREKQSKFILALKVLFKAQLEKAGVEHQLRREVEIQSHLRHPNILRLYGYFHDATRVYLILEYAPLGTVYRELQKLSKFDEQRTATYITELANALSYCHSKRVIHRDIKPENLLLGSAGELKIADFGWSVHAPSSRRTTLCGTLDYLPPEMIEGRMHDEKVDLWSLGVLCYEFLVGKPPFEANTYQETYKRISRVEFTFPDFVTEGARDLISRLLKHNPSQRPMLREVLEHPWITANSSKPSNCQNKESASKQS
Sequence of UniProt P54707 (P54707 whole entry, looked up): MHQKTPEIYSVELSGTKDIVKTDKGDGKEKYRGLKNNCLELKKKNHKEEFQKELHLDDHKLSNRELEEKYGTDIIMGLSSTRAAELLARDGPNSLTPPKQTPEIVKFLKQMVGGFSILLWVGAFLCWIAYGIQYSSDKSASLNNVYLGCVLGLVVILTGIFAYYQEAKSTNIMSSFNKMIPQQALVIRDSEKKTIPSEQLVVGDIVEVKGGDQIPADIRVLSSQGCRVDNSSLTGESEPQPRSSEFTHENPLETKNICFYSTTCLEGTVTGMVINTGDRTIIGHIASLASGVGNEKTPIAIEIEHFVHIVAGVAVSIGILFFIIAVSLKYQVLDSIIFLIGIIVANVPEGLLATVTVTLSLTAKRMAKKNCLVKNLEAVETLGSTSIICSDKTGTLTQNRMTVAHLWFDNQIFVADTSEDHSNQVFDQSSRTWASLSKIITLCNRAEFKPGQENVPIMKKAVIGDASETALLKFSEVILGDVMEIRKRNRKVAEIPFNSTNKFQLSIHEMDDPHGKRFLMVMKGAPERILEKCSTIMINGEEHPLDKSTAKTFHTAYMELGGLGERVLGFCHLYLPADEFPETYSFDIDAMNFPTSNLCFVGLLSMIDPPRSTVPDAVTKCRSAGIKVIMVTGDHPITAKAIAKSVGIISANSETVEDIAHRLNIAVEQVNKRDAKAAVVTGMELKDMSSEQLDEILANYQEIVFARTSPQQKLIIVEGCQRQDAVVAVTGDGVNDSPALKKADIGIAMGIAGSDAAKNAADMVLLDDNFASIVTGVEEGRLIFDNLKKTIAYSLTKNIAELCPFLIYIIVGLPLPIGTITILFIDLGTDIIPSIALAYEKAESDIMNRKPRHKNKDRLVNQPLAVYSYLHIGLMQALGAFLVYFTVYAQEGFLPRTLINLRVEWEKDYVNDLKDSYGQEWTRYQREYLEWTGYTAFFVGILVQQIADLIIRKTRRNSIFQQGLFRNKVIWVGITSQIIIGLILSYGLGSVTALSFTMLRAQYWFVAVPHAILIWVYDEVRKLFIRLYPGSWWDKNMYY
Sequence of UniProt Q9Y4P1 (Q9Y4P1 whole entry, looked up): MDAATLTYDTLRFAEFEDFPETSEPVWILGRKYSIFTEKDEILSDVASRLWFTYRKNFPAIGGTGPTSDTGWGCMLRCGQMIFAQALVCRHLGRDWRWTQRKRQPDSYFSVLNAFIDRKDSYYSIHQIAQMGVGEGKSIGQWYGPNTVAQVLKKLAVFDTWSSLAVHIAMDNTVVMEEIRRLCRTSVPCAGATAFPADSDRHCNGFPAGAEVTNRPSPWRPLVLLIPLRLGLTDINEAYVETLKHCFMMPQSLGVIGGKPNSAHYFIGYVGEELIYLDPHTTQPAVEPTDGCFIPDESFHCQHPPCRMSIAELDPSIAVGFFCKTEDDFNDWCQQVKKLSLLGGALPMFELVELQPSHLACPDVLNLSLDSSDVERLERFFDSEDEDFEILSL
Sequence of UniProt P56385 (P56385 whole entry, looked up): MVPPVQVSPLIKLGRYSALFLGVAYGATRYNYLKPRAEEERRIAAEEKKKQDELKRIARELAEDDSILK
Sequence of UniProt Q6P6C2 (Q6P6C2 whole entry, looked up): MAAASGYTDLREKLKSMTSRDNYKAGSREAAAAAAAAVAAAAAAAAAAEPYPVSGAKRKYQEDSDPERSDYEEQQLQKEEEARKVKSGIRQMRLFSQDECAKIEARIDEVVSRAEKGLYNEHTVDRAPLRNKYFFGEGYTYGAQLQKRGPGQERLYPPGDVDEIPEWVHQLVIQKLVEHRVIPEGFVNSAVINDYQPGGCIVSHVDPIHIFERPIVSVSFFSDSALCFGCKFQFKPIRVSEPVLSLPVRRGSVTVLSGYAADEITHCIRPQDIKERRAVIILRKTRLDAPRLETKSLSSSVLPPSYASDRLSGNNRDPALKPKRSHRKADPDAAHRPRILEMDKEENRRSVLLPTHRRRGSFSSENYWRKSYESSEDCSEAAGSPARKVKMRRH
Sequence of UniProt Q8N6S5 (Q8N6S5 whole entry, looked up): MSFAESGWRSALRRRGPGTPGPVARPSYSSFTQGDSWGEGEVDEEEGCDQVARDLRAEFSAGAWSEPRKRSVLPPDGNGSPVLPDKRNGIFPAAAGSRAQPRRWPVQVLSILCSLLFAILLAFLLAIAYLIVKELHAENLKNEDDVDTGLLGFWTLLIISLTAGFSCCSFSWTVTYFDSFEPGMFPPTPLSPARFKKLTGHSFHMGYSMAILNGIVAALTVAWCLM
Sequence of UniProt P05091 (P05091 whole entry, looked up): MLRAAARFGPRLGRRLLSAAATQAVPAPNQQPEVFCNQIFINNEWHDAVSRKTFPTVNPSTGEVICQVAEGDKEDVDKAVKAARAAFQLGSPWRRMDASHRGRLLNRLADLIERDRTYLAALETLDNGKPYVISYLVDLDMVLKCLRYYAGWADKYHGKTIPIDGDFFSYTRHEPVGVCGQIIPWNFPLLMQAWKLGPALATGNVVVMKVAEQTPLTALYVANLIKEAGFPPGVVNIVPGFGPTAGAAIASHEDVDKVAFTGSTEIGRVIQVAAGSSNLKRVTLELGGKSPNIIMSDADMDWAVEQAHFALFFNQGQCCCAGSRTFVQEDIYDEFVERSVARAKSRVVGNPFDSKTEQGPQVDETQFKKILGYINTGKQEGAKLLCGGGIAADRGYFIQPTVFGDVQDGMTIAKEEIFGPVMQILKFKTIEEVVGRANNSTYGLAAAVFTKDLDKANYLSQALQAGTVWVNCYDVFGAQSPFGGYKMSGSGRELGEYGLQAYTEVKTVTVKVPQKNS

Target | log2 fold change [1] | log2 fold change [2] | log2 fold change [3] | log2 fold change [4] | log2 fold change [5] | log2 fold change [6] | log2 fold change [7] | log2 fold change [8] | log2 fold change [9] | log2 fold change [10] | log2 fold change [11] | log2 fold change [12] | log2 fold change [13] | log2 fold change [14] | log2 fold change [15] | log2 fold change [16] | log2 fold change [17] | log2 fold change [18] | log2 fold change [19] | log2 fold change [20]
ATG4B isoform 2 (UniProt Q9Y4P1) | -0.008 | 0.078 | 0.017 | 0.178 | 0.118 | 0.089 | 0.143 | -0.046 | -0.087 | -0.033 | 0.127 | -0.038 | -0.102 | 0.134 | -0.194 | -0.299 | -0.137 | -0.013 | -0.031 | 0.114
AURKA (UniProt O14965) | 0.181 | 0.018 | -0.055 | -0.061 | -0.08 | -0.028 | 0.028 | 0.462 | 0.707 (active) | -0.313 | -0.05 | 0.193 | 0.914 (active) | 0.062 | -0.056 | -0.128 | 0.16 | 0.033 | 0.001 | 0.059
BLOC1S3 (UniProt Q6QNY0) | 0.027 | -0.009 | 0.04 | -0.003 | 0.093 | 0.012 | 0.031 | -0.052 | -0.032 | 0.052 | 0.018 | -0.037 | 0.427 (active) | -0.033 | -0.058 | 0.005 | -0.045 | -0.041 | -0.01 | 0.076
B4GALNT1 (UniProt Q00973) | -0.176 | -0.006 | 0.029 | 0.101 | 0.124 | -0.038 | -0.073 | -0.189 | 0.069 | -0.141 | 0.01 | -0.159 | -0.188 | -0.129 | 0.017 | 0.038 | 0.052 | -0.101 | -0.119 | 0.057
ALDH2 (UniProt P05091) | -0.009 | 0.121 | 0.039 | 0.021 | 0.096 | 0.022 | -0.019 | 0.097 | -0.041 | 0.02 | 0.005 | 0.002 | -0.005 | -0.086 | -0.037 | 0.018 | -0.032 | -0.034 | -0.046 | 0.063
ARMC10 (UniProt Q8N2F6) | -0.021 | 0.044 | -0.092 | -0.066 | 0.005 | 0.006 | -0.034 | 0.016 | 0.003 | -0.023 | 0.001 | -0.018 | -0.035 | -0.003 | -0.029 | 0.005 | 0.034 | 0.033 | 0.003 | 0
ARL6IP6 (UniProt Q8N6S5) | 0.064 | 0.116 | -0.102 | 0.034 | -0.006 | 0.001 | 0.201 | -0.087 | 0.01 | -0.036 | 0.12 | 0.056 | 0.168 | 0.413 (active) | 0 | -0.049 | -0.199 | 0.069 | -0.014 | 0.02
ATP5ME (UniProt P56385) | 0.013 | 0.037 | 0.136 | -0.007 | 0.085 | 0.051 | 0.023 | 0.002 | -0.051 | 0.013 | -0.003 | -0.002 | -0.019 | -0.04 | -0.044 | 0.031 | 0.011 | -0.036 | 0.011 | 0.039
ATP12A isoform 2 (UniProt P54707) | 0.01 | -0.002 | 0.025 | 0.014 | 0.007 | 0.026 | 0.025 | -0.049 | -0.051 | 0.05 | 0.013 | 0.009 | -0.033 | -0.031 | -0.036 | 0.162 | -0.005 | -0.03 | -0.02 | 0.086
ABCA4 (UniProt P78363) | 0.191 | -0.367 | 0.107 | -0.151 | 0.062 | -0.073 | 0.042 | 0.044 | 0.033 | 0.145 | 0.128 | 0.078 | -0.014 | 0.215 | -0.047 | 0.127 | 0.481 | -0.06 | -0.05 | 0.082
AKAP8L (UniProt Q9ULX6) | 0.001 | 0.085 | 0.074 | 0.026 | -0.006 | -0.058 | -0.054 | -0.027 | -0.053 | 0.031 | -0.076 | -0.001 | -0.128 | 0.091 | -0.091 | -0.299 | 0.106 | -0.018 | 0.024 | -0.34
ALKBH5 (UniProt Q6P6C2) | 0.176 | -0.637 (active) | -0.126 | 0.139 | 0.056 | -0.067 | 0.015 | -0.032 | -0.087 | 0.113 | 0.015 | 0.05 | 0.053 | 0.049 | 0.025 | 0.198 | -0.016 | -0.013 | 0.029 | 0.086
BST2 (UniProt Q10589) | -0.018 | 0.026 | -0.046 | 0 | 0.009 | 0.024 | -0.062 | -0.013 | 0.066 | -0.063 | -0.004 | 0 | -0.109 | 0.033 | 0.025 | -0.108 | 0.12 | -0.006 | 0.026 | 0.017
ATP13A3 (UniProt Q9H7F0) | 0.043 | -0.046 | 0.05 | 0.018 | 0.016 | 0.038 | -0.006 | -0.028 | 0.017 | 0.049 | 0.043 | -0.005 | 0.004 | -0.032 | -0.136 | -0.199 | 0.073 | -0.007 | 0.042 | -0.035
B4GALT1 (UniProt P15291) | -0.095 | 0.07 | -0.018 | 0.047 | -0.033 | 0.07 | -0.035 | 0.024 | -0.078 | 0.017 | 0.034 | -0.057 | -0.019 | 0.094 | 0.094 | -0.294 (active) | 0.017 | -0.051 | 0.006 | -0.03
ADH5 (UniProt P11766) | -0.012 | 0.034 | 0.05 | -0.016 | 0.001 | 0.007 | -0.039 | 0.002 | 0.004 | 0.037 | 0.038 | 0.011 | 0.014 | -0.097 | -0.02 | 0.05 | -0.041 | -0.05 | 0.01 | 0.019
